# MBD2 inh = blocks human MBD2 binding to methylated DNA; Q9UBB5; TR-FRET, MBD2 binding to methylated oligonucleotide; inhibition, % at 4.4 µM; 370,000 compounds, 0.31% hits; AID 686964; in the data active means inhibition above about 13%
# PLC-beta3 inh = inhibitors of human phospholipase C beta3. Q01970. Purified PLC-beta3, fluorogenic substrate, fluorescence. inhibition, % at 12.2 µM. 370,000 compounds, 0.18% hits. AID 720704;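 further: 0% = median of compound wells on plate and 100% = full blocker control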
# Target sequence (Q01970 whole entry, looked up): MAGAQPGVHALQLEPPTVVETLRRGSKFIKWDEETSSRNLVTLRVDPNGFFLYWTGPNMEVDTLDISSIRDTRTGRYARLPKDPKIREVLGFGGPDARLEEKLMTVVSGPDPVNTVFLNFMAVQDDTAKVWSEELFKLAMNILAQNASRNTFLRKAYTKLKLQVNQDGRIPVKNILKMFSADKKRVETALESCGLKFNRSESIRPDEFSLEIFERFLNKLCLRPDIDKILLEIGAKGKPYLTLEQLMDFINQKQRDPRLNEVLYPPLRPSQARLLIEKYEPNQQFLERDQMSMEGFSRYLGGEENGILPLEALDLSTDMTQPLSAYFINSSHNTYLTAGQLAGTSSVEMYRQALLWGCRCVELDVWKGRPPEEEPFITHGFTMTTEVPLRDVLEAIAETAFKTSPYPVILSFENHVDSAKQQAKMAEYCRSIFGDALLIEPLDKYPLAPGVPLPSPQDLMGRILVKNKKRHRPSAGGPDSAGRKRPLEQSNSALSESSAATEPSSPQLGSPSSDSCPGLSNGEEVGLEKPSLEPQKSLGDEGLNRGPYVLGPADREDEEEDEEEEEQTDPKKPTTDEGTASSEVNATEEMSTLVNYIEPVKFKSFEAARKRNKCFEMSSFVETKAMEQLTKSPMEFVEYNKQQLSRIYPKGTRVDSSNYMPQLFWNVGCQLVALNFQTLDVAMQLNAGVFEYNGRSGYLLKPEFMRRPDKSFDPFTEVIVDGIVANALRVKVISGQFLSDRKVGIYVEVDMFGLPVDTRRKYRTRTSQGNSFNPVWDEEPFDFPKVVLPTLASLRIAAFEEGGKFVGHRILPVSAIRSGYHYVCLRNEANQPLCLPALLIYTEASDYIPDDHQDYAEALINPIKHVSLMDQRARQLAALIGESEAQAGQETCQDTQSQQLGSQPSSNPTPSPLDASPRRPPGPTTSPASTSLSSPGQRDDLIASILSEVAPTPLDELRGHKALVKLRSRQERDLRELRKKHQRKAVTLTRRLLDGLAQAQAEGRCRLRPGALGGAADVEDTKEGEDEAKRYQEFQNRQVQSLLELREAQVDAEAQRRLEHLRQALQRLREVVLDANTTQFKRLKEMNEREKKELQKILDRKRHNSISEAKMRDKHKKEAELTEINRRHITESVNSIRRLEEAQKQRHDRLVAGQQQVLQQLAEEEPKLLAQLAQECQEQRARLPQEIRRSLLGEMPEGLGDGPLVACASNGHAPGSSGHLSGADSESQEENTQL
# LEDGF integ inh = blocks HIV-1 LEDGF/p75-dependent DNA integration | TR-FRET IN-LEDGF/p75 DNA integration, Eu/Cy5 | inhibition, % at 3.7 µM | 370,000 compounds, 0.64% hits | AID 743269;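 active means inhibition above the screen-wide mean plus 3 SD, cut at about 13% in these data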;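 further: signal is the Cy5 over europium emission ratio at 671 and 618 nm; 0% = plate median of compound wells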
# PLCg1 inh = PLC-gamma1 (human) inhibition, primary screen; P19174; purified PLC-gamma1, fluorogenic substrate, fluorescence; inhibition, % at 12.2 µM; 370,000 compounds, 0.84% hits; in the data active means inhibition above about 9.5%
# UHRF1 MBD2 ctr = human UHRF1 methylated DNA binding inhibitors | UHRF1 binding to methylated oligo, TR-FRET | AID 687016 | 370,000 compounds, 0.75% hits | Q96T88 | inhibition, % at 4.4 µM; in the data active means inhibition above about 21%;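 further: UHRF1 SRA domain binding a hemimethylated CpG hairpin DNA probe; 0% = median of test compound wells and 100% = reference inhibitor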
# PLCgamma1 ctr = counter-screen for PLC-beta3 inhibitors: inhibitors of human PLC-gamma1. shares compounds with PLCg1 inh. purified PLC-gamma1, fluorogenic substrate, fluorescence. inhibition, % at 12.3 µM. 3,300 compounds, 3.1% hits; in the data active means inhibition above about 9.5%
# PLCb3 confirm = confirmation of human PLC-beta3 inhibitors | shares compounds with PLCg1 inh | purified PLC-beta3, fluorogenic substrate fluorescence | 3,300 compounds, 1% hits | inhibition, % at 12.3 µM
# Active calls of the source: *; . = not tested or not shown. Hits are enriched below; roughly 2.4% of the tested compounds scored in any of these assays. Unless noted, no stated cut-off is given here; in the data, active means inhibition above about 11%; inactive means the rest.
SMILES,MBD2 inh,PLC-beta3 inh,LEDGF integ inh,PLCg1 inh,UHRF1 MBD2 ctr,PLCgamma1 ctr,PLCb3 confirm
Nc1[nH]c(C(=O)c2ccccc2)c(-c2ccc3ccccc3c2)c1C(=O)NCCc1ccc(Cl)cc1,6,-17,-2,-11,2,.,.
OC(c1ccccc1)(c1ccccc1)C1CCN(CCCOc2ccc(OC(F)(F)F)cc2)CC1,-5,7,1,1,0,.,.
COc1ccc(Cn2cc(F)c(=O)n(CCC(C)C)c2=O)cc1[N+](=O)[O-],1,7,2,13*,4,-6,-1
COc1cc(C(=O)NC2CC(C)CC(C)(C)C2)cc(OC)c1OC (stereo not drawn),1,12*,2,5,-1,-1,-2
O=C(Oc1ccc(/C=N/NC(=O)c2ccco2)cc1)c1ccccc1,-5,3,8,10*,-2,2,8
Cc1cc(C)cc(C(=O)NCC(=O)OCC(=O)N2c3ccccc3NC(=O)C2(C)C)c1,0,2,-3,2,0,.,.
CC(C)N1Cc2nnn(Cc3ccccc3)c2-c2ccccc2S1(=O)=O,-1,6,1,3,0,.,.
COC1=C[C@H](C(=O)NCc2ccccn2)[C@H](C)[C@@H](c2ccccc2)CC1=O,3,-3,0,-5,1,.,.
CCOc1ccc(CCNC(=O)c2[nH]c(C)c(C(C)=O)c2C)cc1OCC,-3,-3,0,9.8*,6,2,3
COc1ccccc1CNc1ncccn1,0,1,4,9.7*,5,-2,2
CC(C)CNC(=O)OCc1cn(Cc2cc(F)cc(F)c2)nn1,-6,1,4,2,-1,.,.
Cc1cnn(C(=S)NCCc2ccccc2)c1,2,-1,2,0,-2,.,.
CCCCCCSc1ccc([C@H]2N[C@@](CC(C)C)(C(=O)OC)[C@H]3C(=O)N(C)C(=O)[C@@H]23)cc1,-5,2,1,2,-2,.,.
CCOC(=O)C1CCN(CC(O)COCc2ccc(Cl)cc2)CC1 (stereo not drawn),3,-5,-1,2,-3,.,.
CC1CCN(C(=S)Nc2ccc(SC(F)F)cc2)CC1,-2,4,0,11*,7,-1,-5
COc1ccc(-c2noc(C3CCCN(C(=O)NC4CCC(C)CC4)C3)n2)cc1 (stereo not drawn),-1,4,-3,2,-2,.,.
CC(C)C[C@@H]1COc2cc(Br)ccc2S(=O)(=O)N1Cc1cn(CCC2OCCCO2)nn1,-1,-6,1,5,6,.,.
O=C(COC(=O)c1cccs1)Nc1cccc(S(=O)(=O)N2CCOCC2)c1,-2,2,1,0,-2,.,.
C[C@@H](NC(=O)C[C@H]1CC[C@H]2[C@@H](COc3ccc(NC(=O)Nc4ccccc4)cc3C(=O)N2C)O1)c1ccccc1,8,3,2,12*,10,4,8
C#CCN1CC(N(C)CCOC(=O)c2occ3ccccc23)CS1(=O)=O (stereo not drawn),2,0,3,-1,3,.,.
COc1ccc2[nH]c3c(c2c1)CCN[C@]31C(=O)N(C)c2ccc(Br)cc21,1,-1,2,0,-2,.,.
O=P(Cc1cc[n+]([O-])cc1)(c1ccccc1)c1ccccc1,-4,11*,-2,7,0,-3,1
NC1=NC2(CCN(Cc3ccccc3)CC2)n2c(nc3ccccc32)N1,-5,4,2,12*,3,-2,-5
COC(=O)[C@]12C[C@H](CC(=O)NCC3CCCCC3)C(=O)N(Cc3cccc4ccccc34)C1=C[C@H](C1CCCC1)O[C@@H]2C,5,1,-1,11*,3,-1,-8
CCC(C)(c1nnnn1-c1c(C)cccc1C)N(N=O)c1ccccc1Cl (stereo not drawn),-3,8,9,11*,-1,7,-1
Cc1cc(C)cc(N(CC(=O)NC2CCC(C)CC2)S(=O)(=O)c2cccs2)c1 (stereo not drawn),-1,-2,-3,-5,1,.,.
